Consider 7 compounds from PubChem BioAssay (NCI).

Among the test systems are HCT-15 colon; HT29 colon; SNB-75 CNS; SNB-19 CNS; U251 CNS; PC-3 prostate; SK-MEL-5 melanoma; UACC-62 melanoma; LOX IMVI melanoma; SK-MEL-28 melanoma; SK-MEL-2 melanoma; EKVX NSCLC; SN12C renal; UO-31 renal; TK-10 renal; ACHN renal; CAKI-1 renal; A498 renal; CCRF-CEM leukemia; MOLT-4 leukemia.
What all share (assay): NCI-60 one-dose screen, 48 h (100 = growth as untreated, 0 = no growth, -100 = all killed)
What all share (details): 10 µM unless noted

Compounds without any hit were thinned out: in the full panel of roughly 83,000, 20% have a hit.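 Testing used 96-well plates and a 48-hour single-concentration exposure. Example: -40 means 40% of the starting cells died.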 A number with no mark means an inactive call. Calls of active or inactive are those of the source. How the source made its calls: active means growth percent below 10; inactive means the rest.

With `C#CC#CC#CC#CC#CC#CC#CC#CC[C@H]1OC[C@@H](COC(=O)O[C@@H](C(=O)O[C@H]2C[C@@]3(O)[C@@H](OC(=O)c4ccccc4)[C@@H]4[C@]5(OC(C)=O)CO[C@@H]5C[C@H](O)[C@@]4(C)C(=O)[C@H](OC(C)=O)C(=C2C)C3(C)C)[C@@H](NC(=O)c2ccccc2)c2ccccc2)O1`, the growth with HCT-15 colon is 95.2%; with HT29 colon it was 7.9% (active); with SNB-75 CNS, 32.8%; in the assay on SNB-19 CNS it was 55.8%; in the assay on U251 CNS it was 43.4%; with PC-3 prostate, 45.7%. The growth was 64.8% with SK-MEL-5 melanoma; 50.9% with UACC-62 melanoma; 41.1% with LOX IMVI melanoma; 62.8% in the assay with SK-MEL-28 melanoma; 76.2% in the assay with SK-MEL-2 melanoma; 75.4% with EKVX NSCLC. The growth in the assay with SN12C renal is 50.2%; in the assay with UO-31 renal, 102%; in the assay on TK-10 renal, 86.5%; with ACHN renal, 89.9%; in the assay on CAKI-1 renal, 79.6%; in the assay with A498 renal, 45.4%. Further, the results for the growth with CCRF-CEM leukemia and in the assay with MOLT-4 leukemia were 36.2% and 42.5%, respectively.

With `C/C(C=O)=C\c1ccc2c(c1)OCO2`, the growth was 108% with HCT-15 colon; 110% with HT29 colon; 102% in the assay with SNB-75 CNS; 111% in the assay with SNB-19 CNS; 107% with U251 CNS; 104% in the assay on PC-3 prostate. Besides, the growth in the assay with SK-MEL-5 melanoma is 105%; in the assay with UACC-62 melanoma, 105%; in the assay on LOX IMVI melanoma it was 96.7%; with SK-MEL-28 melanoma, 124%; in the assay on SK-MEL-2 melanoma, 109%; with EKVX NSCLC, 102%. The growth with SN12C renal was 110%; in the assay with UO-31 renal, 102%; in the assay on TK-10 renal, 90.7%; with ACHN renal, 113%; in the assay with CAKI-1 renal it was 107%; in the assay on A498 renal, 68%. Also, the growth in the assay on CCRF-CEM leukemia was -5.12% (active); in the assay with MOLT-4 leukemia it was 116%.

On to `COc1cccc2c(N=NC(=O)c3ccc(S(N)(=O)=O)cc3)c(O)[nH]c12`, for which the growth in the assay with HCT-15 colon is 98.8%; in the assay on HT29 colon, 106%; in the assay on SNB-75 CNS, 95.1%; in the assay on SNB-19 CNS it was 97.1%; with U251 CNS, 101%; with PC-3 prostate, 99.1%. Besides, the growth with SK-MEL-5 melanoma is 99.4%; in the assay on UACC-62 melanoma, 99.8%; in the assay with LOX IMVI melanoma it was 99.5%; with SK-MEL-28 melanoma it was 112%; with SK-MEL-2 melanoma it was 112%; in the assay on EKVX NSCLC, 98.4%. Further, the growth was 98.3% in the assay with SN12C renal; 76.7% with UO-31 renal; 108% with TK-10 renal; 105% in the assay with ACHN renal; 93.6% with CAKI-1 renal; 94.8% in the assay on A498 renal. Further, the growth in the assay with CCRF-CEM leukemia was 112%; in the assay with MOLT-4 leukemia it was 109%.

With `N#Cc1c(-c2ccccc2)nc2c(c(-c3ccccc3)nn2-c2ccccc2)c1-c1ccc(N2CCOCC2)cc1`, the growth in the assay with HCT-15 colon is 37.3%; in the assay with HT29 colon, 52.4%; in the assay with SNB-75 CNS, 86.9%; with SNB-19 CNS it was 94.5%; in the assay with U251 CNS it was 65.9%; in the assay with PC-3 prostate, 81.7%. For the same compound, the growth in the assay with SK-MEL-5 melanoma is 98.8%; in the assay with UACC-62 melanoma, 106%; in the assay on LOX IMVI melanoma, 51.6%; in the assay with SK-MEL-28 melanoma, 107%; in the assay on SK-MEL-2 melanoma, 102%; in the assay with EKVX NSCLC it was 103%. The growth in the assay on SN12C renal was 93.4%; in the assay with UO-31 renal it was 70.3%; in the assay with TK-10 renal, 101%; with ACHN renal, 103%; with CAKI-1 renal, 81.8%; in the assay with A498 renal it was 95.1%. Also, the growth in the assay on CCRF-CEM leukemia is 64.6%; with MOLT-4 leukemia, 62.7%.

On to `CCOC(=O)c1c(NC(=O)c2ccc(C(C)(C)C)cc2)sc2cc(O)ccc12`, for which the growth in the assay with HCT-15 colon is 70.3%; with HT29 colon it was 80.6%; with SNB-75 CNS it was 104%; in the assay on SNB-19 CNS it was 111%; in the assay with U251 CNS it was 96.9%; in the assay with PC-3 prostate, 105%. Moreover, the growth in the assay with SK-MEL-5 melanoma is 98.1%; with UACC-62 melanoma, 101%; in the assay on LOX IMVI melanoma, 87%; with SK-MEL-28 melanoma, 99.1%; in the assay on SK-MEL-2 melanoma, 112%; with EKVX NSCLC, 94.9%. The growth in the assay on SN12C renal is 99.6%; in the assay with UO-31 renal it was 70.4%; in the assay with TK-10 renal, 129%; in the assay with ACHN renal, 97.5%; in the assay on CAKI-1 renal, 85.9%; in the assay with A498 renal it was 88.8%. Besides, the growth is 80.1% with CCRF-CEM leukemia and 82.3% in the assay on MOLT-4 leukemia.

For `O=C(NCc1ccc2c(c1)OCO2)NCC1CCCC(CNC(=O)NCc2ccc3c(c2)OCO3)C1` (stereo not given), the growth is 99.2% with HCT-15 colon; 110% in the assay with HT29 colon; 97.3% in the assay on SNB-75 CNS; 87.7% in the assay on SNB-19 CNS; 103% in the assay on U251 CNS; 102% in the assay on PC-3 prostate. For the same compound, the growth in the assay with SK-MEL-5 melanoma was 102%; with UACC-62 melanoma, 95.8%; in the assay with LOX IMVI melanoma it was 97.9%; in the assay on SK-MEL-28 melanoma it was 114%; with SK-MEL-2 melanoma, 109%; in the assay with EKVX NSCLC, 106%. Further, the growth is 102% in the assay on SN12C renal; 95.7% with UO-31 renal; 101% in the assay with TK-10 renal; 105% in the assay with ACHN renal; 89.6% in the assay with CAKI-1 renal; 95.3% in the assay with A498 renal. The growth in the assay with CCRF-CEM leukemia was 85.1%; in the assay on MOLT-4 leukemia it was 92.9%.

Consider `COc1ccc2c(O)c(/C=C3\N=Nc4ccccc43)oc2c1C[C@H]1CCNC[C@H]1F`, for which the growth with HCT-15 colon is 33.6%; in the assay on HT29 colon, 19.3%; in the assay on SNB-75 CNS, 61.4%; in the assay on SNB-19 CNS it was 67.7%; in the assay with U251 CNS, 65.4%; in the assay with PC-3 prostate, 40.8%. Further, the growth in the assay with SK-MEL-5 melanoma is 48.3%; with UACC-62 melanoma it was 41.2%; in the assay on LOX IMVI melanoma it was 35%; with SK-MEL-28 melanoma it was 68.3%; with SK-MEL-2 melanoma it was 83.1%; in the assay on EKVX NSCLC it was 40%. In addition, the growth in the assay on SN12C renal is 45.2%; in the assay with UO-31 renal, 45.3%; in the assay with TK-10 renal, 65.4%; in the assay with ACHN renal it was 42.8%; with CAKI-1 renal, 31%; with A498 renal it was 39.9%. The growth is 47.9% with CCRF-CEM leukemia and 24.2% in the assay with MOLT-4 leukemia.
